# Results taken from ChEMBL document CHEMBL4808148, “HDAC6 screening dataset using tau-based substrate in an enzymatic assay yields selective inhibitors and activators” (2021).
# The whole screen tested about 5,600 compounds, of which about 390 (7%) showed an effect of 50% or more. The entries come from a sample that favours strong results as a whole.
# Biological target: T1, Protein deacetylase HDAC6 (Homo sapiens) (UniProt Q9UBN7)
# T1 sequence (whole entry): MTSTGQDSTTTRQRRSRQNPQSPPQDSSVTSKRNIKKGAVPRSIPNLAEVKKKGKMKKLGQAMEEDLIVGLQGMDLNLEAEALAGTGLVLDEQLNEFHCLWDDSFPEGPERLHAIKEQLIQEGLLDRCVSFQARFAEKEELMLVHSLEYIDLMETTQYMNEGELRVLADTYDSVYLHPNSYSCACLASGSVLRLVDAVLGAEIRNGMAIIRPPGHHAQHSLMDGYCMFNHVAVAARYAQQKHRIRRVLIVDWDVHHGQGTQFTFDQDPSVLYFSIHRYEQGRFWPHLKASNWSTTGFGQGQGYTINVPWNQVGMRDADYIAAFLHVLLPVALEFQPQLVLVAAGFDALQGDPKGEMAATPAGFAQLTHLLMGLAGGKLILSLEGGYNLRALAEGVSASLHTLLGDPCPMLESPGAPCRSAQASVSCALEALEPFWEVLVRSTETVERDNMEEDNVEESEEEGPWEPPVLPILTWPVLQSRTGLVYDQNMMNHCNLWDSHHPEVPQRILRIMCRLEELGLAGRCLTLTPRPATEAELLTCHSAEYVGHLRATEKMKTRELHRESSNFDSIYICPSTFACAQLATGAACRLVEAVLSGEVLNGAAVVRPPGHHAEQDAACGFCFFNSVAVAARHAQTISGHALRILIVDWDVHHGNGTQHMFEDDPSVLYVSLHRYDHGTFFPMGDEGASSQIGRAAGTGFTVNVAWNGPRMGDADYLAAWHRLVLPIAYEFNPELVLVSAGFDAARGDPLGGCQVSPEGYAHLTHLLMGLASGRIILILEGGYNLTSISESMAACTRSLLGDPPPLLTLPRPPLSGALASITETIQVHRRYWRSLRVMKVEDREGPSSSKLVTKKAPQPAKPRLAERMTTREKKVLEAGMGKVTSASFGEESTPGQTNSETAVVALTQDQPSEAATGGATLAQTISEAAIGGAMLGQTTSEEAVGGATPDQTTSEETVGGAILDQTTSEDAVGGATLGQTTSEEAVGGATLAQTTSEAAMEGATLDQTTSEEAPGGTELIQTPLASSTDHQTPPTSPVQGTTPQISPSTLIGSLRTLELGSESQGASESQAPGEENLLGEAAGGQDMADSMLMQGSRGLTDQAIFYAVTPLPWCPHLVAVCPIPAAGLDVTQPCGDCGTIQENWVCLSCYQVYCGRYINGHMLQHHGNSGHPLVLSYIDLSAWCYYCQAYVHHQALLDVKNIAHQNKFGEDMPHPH
# Conditions: at 10 µM
row,Compound,inhibition
1,c1ccc(NCc2ccc(CNc3ccccn3)cc2)nc1,-9.35%
2,COc1cc(NC(=O)Nc2cccc(CNC(=O)O[C@H]3CCOC3)c2)ccc1-c1cnco1,38.8%
3,OCc1cc(C(O)CNCCCCCCOCCCCc2ccccc2)ccc1O (configuration not stated),-5.85%
4,O=C(O)c1cccnc1Nc1cccc(C(F)(F)F)c1,74.8%
5,Nc1cc(C(F)(F)F)c(-c2nc(N3CCOCC3)nc(N3CCOCC3)n2)cn1,-6.25%
6,O=C1Nc2cc(Br)ccc2/C1=C1/Nc2ccccc2/C1=N\O,93.4%
7,CC1(c2ccccc2)OC(C(=O)O)=CC1=O (configuration not stated),-2.75%
8,Oc1cccc(O)c1,1.38%
9,Cc1cc(NCCO)nc(-c2ccc(Br)cc2)n1,85.2%
10,O=C(Nc1ccncc1)c1cc([N+](=O)[O-])ccc1Cl,8.83%
11,CCN1CCN(Cc2ccc(Nc3ncc(F)c(-c4cc(F)c5nc(C)n(C(C)C)c5c4)n3)nc2)CC1,-7.99%
12,Clc1ccc(N/N=C(\c2ccccc2)c2ccccn2)nc1,25.9%
13,C1=Cc2cccc(OCC3CNCCO3)c2C1 (configuration not stated),18.4%
14,CCCCCCNC(=O)n1cc(F)c(=O)[nH]c1=O,5.48%
15,CC(C)C[C@H](NC(=O)[C@@H](Cc1c[nH]c2ccccc12)NC(=O)[C@H](Cc1ccc(O)cc1)NC(=O)[C@H](CO)NC(=O)[C@H](Cc1c[nH]c2ccccc12)NC(=O)[C@H](Cc1c[nH]cn1)NC(=O)[C@@H]1CCC(=O)N1)C(=O)N[C@@H](CCCNC(=N)N)C(=O)N1CCC[C@H]1C(=O)NCC(N)=O,-2.71%
16,O=c1[nH]cnc2c1cnn2[C@@H]1O[C@H](CO)[C@@H](O)[C@H]1O,20.8%
17,Cc1c(-c2ccc(-c3ccccc3F)cc2)nc2ccc(F)cc2c1C(=O)O,-9.14%
18,CC(C)(C)C(O)/C=C/c1ccc2c(c1)OCO2 (configuration not stated),15.9%
19,COc1cc(C[C@H](C)[C@H](C)Cc2ccc3c(c2)OCO3)ccc1O,0.28%
20,CCN(CC)CCCC(C)Nc1nc(C)cc(Nc2ccc3nc(C)cc(N)c3c2)n1 (configuration not stated),-7.44%
21,CCN(CC)CCNC(=O)c1c(C)[nH]c(/C=C2\C(=O)Nc3ccc(F)cc32)c1C,16.3%
22,CCC(=O)c1cc(-c2ccc(Cl)cc2)n(-c2ccc(S(N)(=O)=O)cc2)c1C,23.3%
23,O=C(O)c1cc(-c2ccccc2)nc2ccccc12,16.3%
24,CCCCOC(=O)c1ccc(O)cc1,86.8%

row,Compound,inhibition
1,CCN(CC)CCOc1ccc(Nc2ncc3cc(-c4c(Cl)cccc4Cl)c(=O)n(C)c3n2)cc1,12.6%
2,O=C(CCCCCCNC(=O)c1cnc(N(c2ccccc2)c2ccccc2)nc1)NO,101%
3,O=C1c2ccccc2-n2c1nc1ccccc1c2=O,104%
4,CCN(CC)CCCN(c1ccccc1)C1Cc2ccccc2C1,9.47%
5,C=CCOc1ccc(CC(=O)O)cc1Cl,9.47%
6,CC1(C)CCC(C)(C)c2cc(NC(=O)c3ccc(C(=O)O)cc3)ccc21,17.1%
7,O=C(c1ccccc1)c1ccc2n1CCC2C(=O)O (configuration not stated),66.7%
8,COc1ccc(Cl)c(Nc2ncnc3cc(OCC4CCN(C)CC4)c(OC)cc23)c1,6.69%
9,Cc1cc(Cn2cnc3c2C[C@@H](C(=O)O)N(C(=O)C(c2ccccc2)c2ccccc2)C3)ccc1N(C)C,17.5%
10,COC(=O)Nc1nc2cc(Sc3ccccc3)ccc2[nH]1,65.2%
11,CC1(C)S[C@@H]2[C@H](/N=C/N3CCCCCC3)C(=O)N2[C@H]1C(=O)O,7.48%
12,O=C(Nc1ccc2[nH]ccc2c1)c1ccccc1,89.7%
13,COc1ccc([C@@H]2Sc3ccccc3N(CCN(C)C)C(=O)[C@@H]2OC(C)=O)cc1,10.1%
14,CCOc1nc2cccc(C(=O)O)c2n1Cc1ccc(-c2ccccc2-c2nnn[nH]2)cc1,-9.37%
15,C#CCN1C(C)=C(C(=O)OC)C(c2cccc([N+](=O)[O-])c2)C(C(=O)OCC)=C1C (configuration not stated),-1.94%
16,OCCN1CCN(CCCN2c3ccccc3Sc3ccc(Cl)cc32)CC1,36.5%
17,Nc1ncnc2[nH]nc(Nc3ccc(F)cc3)c12,17.6%
18,Nc1ccc2cc3ccc(N)cc3nc2c1,6.02%
19,C=C1C(=O)O[C@H]2[C@H]1CC/C(C)=C\CC[C@@]1(C)O[C@@H]21,9.8%
20,CS(=O)(=O)N1CCN(Cc2cc3nc(-c4cccc5[nH]ncc45)nc(N4CCOCC4)c3s2)CC1,11.1%
21,CCOc1ccc(-c2nc(-c3cccc4c3CCC4NCCO)no2)cc1OCC (configuration not stated),26.2%
22,NCCCCCC(O)(P(=O)(O)O)P(=O)(O)O,0.9%
23,O=c1c(-c2ccccc2)c1-c1ccccc1,68.4%
